# Measurements taken from PubChem BioAssay (NCATS).
# Inconclusive results are not listed. A call without a number means that no potency is given here. Calls of active or inactive are those of the source. Unless noted, calls follow the shape of the dose curve; as a rule, active = well fitted curve in the direction sought with a large enough effect; inconclusive = small, poorly fitted or top-dose-only effect, or another doubt; inactive = no such curve, though single readings can be large; an effect the other way counts as inactive or inconclusive.
# Experiments:
# [1] = molecular target: D(1A) dopamine receptor (Homo sapiens) (UniProt P21728); assay: HTS Assay for Allosteric Agonists of the Human D1 Dopamine Receptor: Primary Screen for Potentiators (AID 488982)
# Chain of D(1A) dopamine receptor (Homo sapiens) (P21728 whole entry, looked up): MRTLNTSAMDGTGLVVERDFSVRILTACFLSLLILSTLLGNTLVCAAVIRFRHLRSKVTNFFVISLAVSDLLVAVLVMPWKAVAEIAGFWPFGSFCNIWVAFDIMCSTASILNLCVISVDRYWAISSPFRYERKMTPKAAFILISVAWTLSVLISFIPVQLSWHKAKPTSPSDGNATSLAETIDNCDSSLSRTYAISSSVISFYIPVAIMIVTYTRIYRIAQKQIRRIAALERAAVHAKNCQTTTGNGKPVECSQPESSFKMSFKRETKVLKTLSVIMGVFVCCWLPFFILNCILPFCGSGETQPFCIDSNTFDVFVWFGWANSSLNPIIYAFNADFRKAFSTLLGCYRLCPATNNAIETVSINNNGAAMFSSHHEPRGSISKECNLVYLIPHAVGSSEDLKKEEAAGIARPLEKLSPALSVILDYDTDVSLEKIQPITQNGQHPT
# Procedure, shortened: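 Tetracycline-induced HEK293 Trex D1 cells with forced coupling to calcium, loaded with no-wash calcium dye; kinetic fluorescence read 180 s after compound addition for agonism, then a further 180 s after an EC20 dopamine challenge for potentiation.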
# [2] = molecular target: ATP-dependent 6-phosphofructokinase (Trypanosoma brucei brucei) (UniProt O15648); assay: qHTS Assay to Find Inhibitors of T. brucei phosphofructokinase: hit validation (AID 492961);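 also: luminescence reports ADP formed as PFK phosphorylates fructose-6-phosphate with ATP; series mostly up to about 51 µM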
# Chain of ATP-dependent 6-phosphofructokinase (Trypanosoma brucei brucei) (O15648 whole entry, looked up): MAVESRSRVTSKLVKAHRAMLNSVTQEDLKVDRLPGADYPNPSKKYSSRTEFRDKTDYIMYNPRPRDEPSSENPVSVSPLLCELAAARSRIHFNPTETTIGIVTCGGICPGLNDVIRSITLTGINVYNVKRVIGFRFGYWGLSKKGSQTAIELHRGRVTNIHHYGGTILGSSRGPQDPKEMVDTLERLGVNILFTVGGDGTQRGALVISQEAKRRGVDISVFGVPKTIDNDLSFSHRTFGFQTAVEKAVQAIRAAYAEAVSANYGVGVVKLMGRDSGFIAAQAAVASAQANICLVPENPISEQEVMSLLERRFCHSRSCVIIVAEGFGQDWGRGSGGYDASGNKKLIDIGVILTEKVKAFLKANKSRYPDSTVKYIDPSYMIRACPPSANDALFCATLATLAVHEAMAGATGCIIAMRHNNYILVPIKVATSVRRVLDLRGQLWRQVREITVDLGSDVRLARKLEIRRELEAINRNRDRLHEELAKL
# Procedure, shortened: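 Compounds titrated; %activity normalized to 0x and 1x enzyme controls, curve-fitted. Readout: ADP-Glo luminescence after 45 min room-temperature reaction of 1.25 nM PFK, 0.1 mM ATP, 0.5 mM F6P, pH 8.0.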
# [3] = Validation screen for small molecules that induce genotoxicity in human embryonic kidney (HEK293T) cells expressing luciferase-tagged ELG1 (AID 493106)
# Procedure, shortened: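 ELG1-luciferase reporter readout (ONE-Glo, 30 min, room temperature) after 16 hr compound treatment at 37 °C of HEK293T cells at 2,000 per well. Rising luminescence flags genotoxic stress.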
# [4] = molecular target: Thyrotropin-releasing hormone receptor (Homo sapiens) (UniProt P34981); assay: qHTS for Small Molecule Agonists and Allosteric Enhancers of Human TRH Receptor: Validation Screen for Agonists (AID 493127;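 active = calcium activation more than 3 SD above the typical response in the agonist read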;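 also: intracellular calcium rise by fluo-8 fluorescence before TRH EC20 addition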); conditions: TRH receptor agonist cell assay; at 2 µM; stronger effect = higher value
# Chain of Thyrotropin-releasing hormone receptor (Homo sapiens) (P34981 whole entry, looked up): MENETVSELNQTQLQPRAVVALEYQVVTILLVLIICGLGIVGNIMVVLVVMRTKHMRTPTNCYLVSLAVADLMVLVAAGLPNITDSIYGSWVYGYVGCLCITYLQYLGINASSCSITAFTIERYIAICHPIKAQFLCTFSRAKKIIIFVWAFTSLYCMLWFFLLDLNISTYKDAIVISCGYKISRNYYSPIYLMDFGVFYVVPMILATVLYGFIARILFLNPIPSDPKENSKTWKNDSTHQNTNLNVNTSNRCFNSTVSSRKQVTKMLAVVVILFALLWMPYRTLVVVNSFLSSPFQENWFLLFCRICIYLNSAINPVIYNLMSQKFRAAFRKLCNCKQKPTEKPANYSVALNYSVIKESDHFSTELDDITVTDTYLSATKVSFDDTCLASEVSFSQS
# Procedure, shortened: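 Compound-evoked intracellular calcium release in fluo-8-loaded TRHR cells, read kinetically on FDSS (Ex 480/Em 530, 1 s/cycle) after 23 nL pintool transfer. Agonist phase preceded 10 nM TRH EC20 addition.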
# [5] = Nrf2 qHTS screen for inhibitors: Validation (AID 493153; active = well fitted inhibition curve with a large enough effect in the main read-out, with a control signal flat, not every such curve was filed as active); conditions: Potency: luciferase luminescence; viability change: measured here: cytotoxicity max response
# Procedure, shortened: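 Concentration-response on A549 ARE_Fluc reporter cells exposed 18-24 h at 37 C, 5% CO2. Cytotoxicity read first by CellTiter-Fluor fluorescence (Ex 405/Em 525), then Nrf2 inhibition by BugLite luminescence after 15 min.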
# [6] = qHTS for Inhibitors of Cell Surface uPA Generation: Validation Assay (AID 493164);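 also: RAW 264.7 macrophage cells exposed to compound for 18 h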
# Procedure, shortened: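 ATP-Lite luminescence read-out: ATP remains high when uPA activity-dependent LF translocation into the cytoplasm is blocked. RAW 264.7 cells, 18 h compound exposure at 37 C; 7-point titration, 2.45 nM to 38.3 uM final.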
# [7] = molecular target: Galactokinase (Homo sapiens) (UniProt P51570); assay: qHTS Validation Assay for Inhibitors of Human Galactokinase (GALK) (AID 493189)
# Procedure, shortened: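 GALK (5 nM) with 35 uM ATP and 100 uM galactose in HEPES pH8.0, MgCl2, NaCl, DTT, BSA; 1 h at room temperature. Residual ATP read by Kinase-Glo Plus luminescence after 10 min.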
# [8] = Validation screen for small molecules that induce DNA re-replication in SW480 colon adenocarcinoma cells (AID 504364)
# Procedure, shortened: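 Image-based DNA content read-out: Hoechst stain 40 min, total nuclear fluorescence intensity (ex 405 nm, em 500-530 nm) after 48 h compound exposure of 250 SW480 cells/well at 37 C, 5% CO2, versus DMSO vehicle.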
# [9] = molecular target: Peptidyl-prolyl cis-trans isomerase NIMA-interacting 1 (Homo sapiens) (UniProt Q13526); assay: qHTS Validation Assay to Find Inhibitors of Pin1 (AID 504536; active = well fitted inhibition curve with a large enough effect in the polarisation, with a control signal flat, not every such curve was filed as active; the % refers to the polarisation)
# Chain of Peptidyl-prolyl cis-trans isomerase NIMA-interacting 1 (Homo sapiens) (Q13526 whole entry, looked up): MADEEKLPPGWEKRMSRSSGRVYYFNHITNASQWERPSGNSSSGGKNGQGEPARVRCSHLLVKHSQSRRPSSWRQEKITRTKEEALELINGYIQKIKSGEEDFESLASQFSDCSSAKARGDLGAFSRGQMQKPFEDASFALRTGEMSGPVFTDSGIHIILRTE
# Procedure, shortened: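 Fluorescence polarization competition: compounds (titration) displace HiFluor-488-labeled Pin1-1b peptide from Pin1 (0.3 uM final) in pH 7.5 HEPES buffer with DTT, 10 min at room temperature; %Activity normalized to no-enzyme wells, curves fitted.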
# [10] = molecular target: Phosphoglycerate kinase, glycosomal (Trypanosoma brucei brucei) (UniProt P07378); assay: qHTS Validation Assay to Find Inhibitors of Phosphoglycerate Kinase (AID 504547)
# Procedure, shortened: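 Compounds are pinned into the substrate/PGK mixture, and GAPDH (100nM final) is added to start the reaction by producing 1,3-BPG. After 60 minutes at room temperature, Kinase-Glo Plus is added and luminescence is measured 10 minutes later.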
# [11] = molecular target: Ubiquitin carboxyl-terminal hydrolase 1 (Homo sapiens) (UniProt O94782); assay: Inhibitors of USP1/UAF1: Pilot qHTS (AID 504865);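 also: rhodamine fluorescence freed from ubiquitin-rhodamine substrate followed over time; top concentration of the series differs between compounds; nearly all actives have a fitted effect of over 35% in size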
# Chain of Ubiquitin carboxyl-terminal hydrolase 1 (Homo sapiens) (O94782 whole entry, looked up): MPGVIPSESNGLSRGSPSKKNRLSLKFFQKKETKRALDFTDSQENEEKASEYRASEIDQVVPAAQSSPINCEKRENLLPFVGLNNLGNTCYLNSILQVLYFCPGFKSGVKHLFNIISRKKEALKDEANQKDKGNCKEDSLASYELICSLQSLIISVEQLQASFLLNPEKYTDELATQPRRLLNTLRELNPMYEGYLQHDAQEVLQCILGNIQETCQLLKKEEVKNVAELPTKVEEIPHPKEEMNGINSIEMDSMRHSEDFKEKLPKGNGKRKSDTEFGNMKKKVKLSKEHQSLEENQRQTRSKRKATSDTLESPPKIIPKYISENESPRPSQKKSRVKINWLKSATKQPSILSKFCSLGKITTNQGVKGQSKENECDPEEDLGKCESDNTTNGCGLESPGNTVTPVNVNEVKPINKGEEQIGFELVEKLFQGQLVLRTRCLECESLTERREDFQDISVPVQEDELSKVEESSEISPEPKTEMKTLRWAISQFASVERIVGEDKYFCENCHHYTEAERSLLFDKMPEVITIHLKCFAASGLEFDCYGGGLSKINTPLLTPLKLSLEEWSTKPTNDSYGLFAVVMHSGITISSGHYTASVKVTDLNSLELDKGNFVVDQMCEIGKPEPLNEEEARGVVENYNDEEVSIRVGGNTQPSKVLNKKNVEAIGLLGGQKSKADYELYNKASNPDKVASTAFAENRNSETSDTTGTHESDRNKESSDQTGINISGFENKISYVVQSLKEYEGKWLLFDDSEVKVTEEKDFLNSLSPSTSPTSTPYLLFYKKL
# Procedure, shortened: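 USP1/UAF1 complex (1nM) preincubated with compound 15 min at room temperature, then Ub-Rho substrate (150nM final) added. Fluorescence read kinetically at 480/540 nm, 6 reads every 60 seconds. Buffer: 50mM HEPES pH 7.8, 0.5mM EDTA, 0.1 mg/ml BSA, 1mM TCEP, 0.01% Tween-20.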
# [12] = qHTS for Inhibitors of ATXN expression: Validation of Cytotoxic Assay (AID 588349)
# Procedure, shortened: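 Cytotoxicity counter-screen: ATP-based luminescent viability (CellTiter Glo) after 72 hr exposure of HEK293 cells to a compound titration at 37 degrees C.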
# [13] = qHTS for Inhibitors of ATXN expression: Validation (AID 588378); also: series mostly up to about 57 µM; nearly all actives have a fitted effect of over 75% in size
# Procedure, shortened: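 Luminescence from an ATXN2-FFLuc reporter in HEK293 cells served as read-out after 24 h compound treatment at 37 degrees C; CellTiter-Fluor fluorescence was recorded first to assess viability.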
# [14] = molecular target: ATPase family AAA domain-containing protein 5 (Homo sapiens) (UniProt Q96QE3); assay: Validation screen for small molecules that inhibit ELG1-dependent DNA repair in human embryonic kidney (HEK293T) cells expressing luciferase-tagged ELG1 (AID 493107);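 also: series mostly up to about 46 µM; inhibitors lower the ELG1-luciferase luminescence signal; nearly all actives have a fitted effect of over 70% in size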
# Chain of ATPase family AAA domain-containing protein 5 (Homo sapiens) (Q96QE3 whole entry, looked up, the tested form may be a part): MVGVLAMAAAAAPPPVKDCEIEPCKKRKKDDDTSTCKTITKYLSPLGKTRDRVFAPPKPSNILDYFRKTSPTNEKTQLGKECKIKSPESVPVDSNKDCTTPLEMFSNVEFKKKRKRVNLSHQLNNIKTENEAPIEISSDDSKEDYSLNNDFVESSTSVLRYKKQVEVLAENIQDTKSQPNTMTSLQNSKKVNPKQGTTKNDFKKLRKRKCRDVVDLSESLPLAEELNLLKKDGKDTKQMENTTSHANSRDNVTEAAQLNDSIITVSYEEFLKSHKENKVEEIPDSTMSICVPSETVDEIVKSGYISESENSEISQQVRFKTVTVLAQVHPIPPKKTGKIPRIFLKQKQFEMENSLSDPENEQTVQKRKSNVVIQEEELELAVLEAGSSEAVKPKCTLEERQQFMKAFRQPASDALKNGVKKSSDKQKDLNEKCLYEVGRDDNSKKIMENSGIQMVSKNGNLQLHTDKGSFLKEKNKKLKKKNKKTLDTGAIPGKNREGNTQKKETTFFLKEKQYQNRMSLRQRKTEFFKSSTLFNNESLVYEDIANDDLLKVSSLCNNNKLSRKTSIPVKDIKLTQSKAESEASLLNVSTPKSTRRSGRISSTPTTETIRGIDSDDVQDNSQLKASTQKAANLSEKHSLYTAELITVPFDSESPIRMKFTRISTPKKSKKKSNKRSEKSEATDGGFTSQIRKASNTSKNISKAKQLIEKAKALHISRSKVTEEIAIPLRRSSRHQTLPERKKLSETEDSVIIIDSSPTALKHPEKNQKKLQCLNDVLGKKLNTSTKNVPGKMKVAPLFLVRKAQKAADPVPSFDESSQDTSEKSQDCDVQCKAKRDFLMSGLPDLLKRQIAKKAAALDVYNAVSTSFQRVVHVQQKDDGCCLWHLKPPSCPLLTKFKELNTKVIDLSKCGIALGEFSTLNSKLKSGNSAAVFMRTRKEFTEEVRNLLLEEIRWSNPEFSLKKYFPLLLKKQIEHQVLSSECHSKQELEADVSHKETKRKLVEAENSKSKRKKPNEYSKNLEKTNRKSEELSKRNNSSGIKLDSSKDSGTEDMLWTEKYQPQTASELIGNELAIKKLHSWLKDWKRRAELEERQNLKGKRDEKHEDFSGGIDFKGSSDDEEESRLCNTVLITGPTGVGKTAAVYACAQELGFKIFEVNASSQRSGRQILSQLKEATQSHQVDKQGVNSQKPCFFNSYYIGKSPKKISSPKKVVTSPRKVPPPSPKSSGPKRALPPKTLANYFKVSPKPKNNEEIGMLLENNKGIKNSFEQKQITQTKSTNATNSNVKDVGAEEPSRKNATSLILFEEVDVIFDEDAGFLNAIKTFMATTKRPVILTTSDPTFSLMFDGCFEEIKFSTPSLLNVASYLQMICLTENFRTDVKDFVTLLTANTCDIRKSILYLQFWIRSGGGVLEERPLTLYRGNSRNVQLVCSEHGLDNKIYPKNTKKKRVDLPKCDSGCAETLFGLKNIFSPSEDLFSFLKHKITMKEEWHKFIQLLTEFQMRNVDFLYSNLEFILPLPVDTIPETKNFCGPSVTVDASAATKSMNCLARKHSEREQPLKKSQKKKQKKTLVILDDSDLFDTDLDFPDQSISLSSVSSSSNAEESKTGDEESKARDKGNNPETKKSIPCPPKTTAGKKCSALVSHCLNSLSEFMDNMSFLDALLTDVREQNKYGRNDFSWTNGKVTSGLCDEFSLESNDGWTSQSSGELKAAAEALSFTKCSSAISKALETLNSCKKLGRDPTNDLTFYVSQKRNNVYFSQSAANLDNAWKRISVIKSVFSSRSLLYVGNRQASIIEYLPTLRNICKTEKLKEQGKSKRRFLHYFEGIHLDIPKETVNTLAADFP
# Procedure, shortened: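 Luciferase read-out, ONE-Glo, 30 min at room temperature, follows 16 h co-exposure at 37 C of compound and the DNA-damaging agent 5-fluorouridine. Cells: HEK293T with ELG1-luciferase fusion, 2,000 per well, DMSO as vehicle.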
# [15] = molecular target: DNA dC->dU-editing enzyme APOBEC-3G (Homo sapiens) (UniProt Q9HC16); assay: qHTS for inhibitors of Vif-A3G interactions: Validation (AID 588379)
# Procedure, shortened: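 Yellow fluorescence (Ex 488, Em 500-530) of Vif-coexpressing HeLa A3G-eYFP cells, scanned by Acumen cytometer, reports blocked A3G degradation. Cells plated at 700/well overnight at 37 deg C before compound addition, then a further overnight compound incubation at 37 deg C.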
# [16] = molecular target: phosphoglycerate mutase (Leishmania major) (UniProt Q4Q090); assay: qHTS Validation Assay to Find Inhibitors of Phosphoglycerate Mutase (AID 504548); also: series mostly up to about 58 µM
# Procedure, shortened: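 Luminescent end-point read-out via Kinase-GloPlus after a 10-minute development. Reaction: 1.25nM Leishmania major PGAM with substrate and compound, 45 minutes at room temperature in TEA buffer (pH 7.6) with MgCl2 and Tween-20.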
# [17] = molecular target: Estrogen receptor (Homo sapiens) (UniProt P03372); assay: qHTS assay for small molecule antagonists of estrogen receptor alpha signaling (AID 588513; active = well fitted curve in the direction sought with a large enough effect in the signal ratio, with a control signal flat, not every such curve was filed as active; the % refers to the signal ratio)
# Chain of Estrogen receptor (Homo sapiens) (P03372 whole entry, looked up): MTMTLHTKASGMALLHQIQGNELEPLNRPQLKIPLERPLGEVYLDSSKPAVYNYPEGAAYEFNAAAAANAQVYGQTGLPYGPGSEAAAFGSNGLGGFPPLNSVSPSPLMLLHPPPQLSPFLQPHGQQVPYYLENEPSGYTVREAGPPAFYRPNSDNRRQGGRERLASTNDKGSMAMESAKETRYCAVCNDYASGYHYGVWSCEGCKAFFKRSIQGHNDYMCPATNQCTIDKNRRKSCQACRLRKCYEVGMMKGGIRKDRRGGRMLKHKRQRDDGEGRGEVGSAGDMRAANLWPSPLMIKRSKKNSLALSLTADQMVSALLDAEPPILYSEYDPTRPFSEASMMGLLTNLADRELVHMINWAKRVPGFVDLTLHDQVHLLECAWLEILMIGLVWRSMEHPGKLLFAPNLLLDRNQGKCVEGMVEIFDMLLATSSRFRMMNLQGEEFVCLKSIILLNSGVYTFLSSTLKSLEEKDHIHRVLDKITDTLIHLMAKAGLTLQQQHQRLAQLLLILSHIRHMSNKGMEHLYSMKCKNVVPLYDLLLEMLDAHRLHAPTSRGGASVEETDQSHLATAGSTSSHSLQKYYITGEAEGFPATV
# Procedure, shortened: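 ER-alpha-UAS-bla GripTite HEK 293 cells in medium with 2% charcoal/dextran-treated FBS were preincubated 4 h at 37 C, dosed with compound (1:2 titration), stimulated with 0.5nM 17-beta-estradiol for 18 h, then read by CCF4 beta-lactamase fluorescence.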
# [18] = molecular target: Estrogen receptor (Homo sapiens) (UniProt P03372); assay: qHTS assay for small molecule agonists of estrogen receptor alpha signaling (AID 588514; calls by dose curve; also: nearly all actives have a fitted effect of over 70% in size; also: potency is read from the fitted curve at half-maximal effect)
# Procedure, shortened: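 EC50 and efficacy came from Hill fits of beta-lactamase reporter signal (CCF4 dye, 2 h at room temperature) scaled between DMSO and 20 nM 17-beta-estradiol. Agonist mode: HEK293 ER-alpha-UAS-bla cells in charcoal/dextran-stripped serum medium, 18 h compound exposure at 37 C.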
# [19] = molecular target: D(1A) dopamine receptor (Homo sapiens) (UniProt P21728); assay: HTS Assay for Allosteric Agonists of the Human D1 Dopamine Receptor: Primary Screen for Antagonists (AID 488983);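 also: calcium flux response to an EC80 dopamine challenge measured with no-wash dye; nearly all actives have a fitted effect of over 65% in size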
# Procedure, shortened: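 Calcium-flux read-out in inducible HEK293 T-REx cells expressing D1, dye-loaded 30–90 min at room temperature. Kinetic reads: 180 s after compound (agonist phase), then 180 s after an EC80 dopamine challenge.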
# [20] = molecular target: Androgen receptor (Homo sapiens) (UniProt P10275); assay: qHTS assay for small molecule agonists of androgen receptor signaling (AID 588515; active = well fitted curve in the direction sought with a large enough effect in the signal ratio, with a control signal flat; the % refers to the signal ratio; also: potency is read from the fitted curve at half-maximal effect); conditions: AR-UAS-bla HEK293, beta-lactamase ratio, agonist 16 h; activation: stronger effect = higher value
# Procedure, shortened: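 Stimulation of an AR-responsive β-lactamase reporter in GripTite HEK293 cells was measured after 16 h compound exposure at 37 °C, via CCF4 fluorescence after 2 h RT. EC50 from Hill fits, normalized to R1881 at 30 nM.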
smiles,measurement,setting,value
CCCC(C(=O)OCCN(CC)CC)(c1ccccc1)c1ccccc1,Potency,[1],inactive
same,outcome,[2],inactive
same,Potency,[3],inactive
same,activation,[4],-7.5% (inactive)
same,Potency,[5],inactive
same,viability change,[5],-7.4%
same,outcome,[6],inactive
same,outcome,[7],inactive
same,outcome,[8],inactive
same,outcome,[9],inactive
same,outcome,[10],inactive
same,Potency,[11],inactive
same,Potency,[12],inactive
same,Potency,[13],inactive
CCOC(=O)c1cnc2c(cnn2CC)c1NN=C(C)C,Potency,[1],inactive
same,outcome,[2],inactive
same,Potency,[3],inactive
same,Potency,[14],inactive
same,activation,[4],-4.75% (inactive)
same,Potency,[5],inactive
same,viability change,[5],-1.57%
same,outcome,[7],inactive
same,outcome,[8],inactive
same,outcome,[9],inactive
same,outcome,[10],inactive
same,Potency,[11],inactive
same,Potency,[12],inactive
same,Potency,[13],inactive
same,outcome,[15],inactive
C[N+](C)(C)CCOC(=O)CCC(=O)OCC[N+](C)(C)C,Potency,[1],inactive
same,outcome,[2],inactive
same,Potency,[3],inactive
same,Potency,[14],inactive
same,activation,[4],0.188% (inactive)
same,Potency,[5],inactive
same,viability change,[5],0.0745%
same,outcome,[6],inactive
same,outcome,[7],inactive
same,outcome,[8],inactive
same,outcome,[9],inactive
same,outcome,[10],inactive
same,outcome,[16],inactive
same,Potency,[11],inactive
same,Potency,[13],inactive
CC(=O)Nc1nnc(S(N)(=O)=O)s1,Potency,[1],inactive
same,Potency,[3],inactive
same,Potency,[14],inactive
same,activation,[4],1.38% (inactive)
same,Potency,[5],inactive
same,viability change,[5],3.35%
same,outcome,[6],inactive
same,outcome,[7],inactive
same,outcome,[8],inactive
same,outcome,[9],inactive
same,outcome,[10],inactive
same,outcome,[16],inactive
same,Potency,[11],inactive
same,Potency,[12],inactive
same,Potency,[13],inactive
same,outcome,[17],inactive
same,Potency,[18],inactive
COC(=O)C1=C(C)NC(C)=C(C(=O)OC(C)(C)CN(C)CCC(c2ccccc2)c2ccccc2)C1c1cccc([N+](=O)[O-])c1 (stereo not drawn),Potency,[1],inactive
same,outcome,[2],inactive
same,Potency,[3],inactive
same,outcome,[6],inactive
same,outcome,[9],inactive
same,outcome,[16],inactive
CCn1cc(C(=O)O)c(=O)c2cc3c(cc21)OCO3,Potency,[1],inactive
same,Potency,[3],inactive
same,Potency,[14],inactive
same,activation,[4],-0.375% (inactive)
same,Potency,[5],inactive
same,viability change,[5],-3.79%
same,outcome,[6],inactive
same,outcome,[7],inactive
same,outcome,[8],inactive
same,outcome,[9],inactive
same,outcome,[10],inactive
same,outcome,[16],inactive
same,Potency,[11],inactive
same,Potency,[12],inactive
same,Potency,[13],inactive
CN(C)CCCN1c2ccccc2Sc2ccc(C(F)(F)F)cc21,Potency,[1],inactive
same,outcome,[2],inactive
same,Potency,[5],inactive
same,viability change,[5],0.635%
same,outcome,[7],inactive
same,outcome,[9],inactive
same,outcome,[10],inactive
same,outcome,[16],inactive
CC(C)(Oc1ccc(CCNC(=O)c2ccc(Cl)cc2)cc1)C(=O)O,Potency,[1],inactive
same,outcome,[2],inactive
same,Potency,[3],inactive
same,Potency,[14],inactive
same,Potency,[5],inactive
same,viability change,[5],5.14%
same,outcome,[9],inactive
same,outcome,[16],inactive
same,Potency,[11],inactive
same,Potency,[12],inactive
same,Potency,[13],inactive
same,outcome,[17],inactive
same,Potency,[18],inactive
Nc1nc(N)c2nc(-c3ccccc3)c(N)nc2n1,Potency,[1],inactive
same,Potency,[19],inactive
same,activation,[4],-0.0625% (inactive)
same,Potency,[5],inactive
same,viability change,[5],5.44%
same,outcome,[6],inactive
same,outcome,[7],inactive
same,outcome,[8],inactive
same,outcome,[10],inactive
same,outcome,[16],inactive
same,Potency,[11],inactive
same,Potency,[13],inactive
same,outcome,[17],inactive
same,Potency,[18],35.5 µM (active)
same,Potency,[20],44.7 µM (active)
